In the library only some 19% were active in any assay of this set; here they are far more common.
HT1080-NT tox: kills 2HG-producing HT-1080-NT fibrosarcoma cells; HT-1080-NT fibrosarcoma viability, CellTiter-Glo ATP luminescence, 48 h; Potency, µM (doses to about 46.1 µM), for inactives: at the top dose activity, negative = less viability, usual class: cytotoxic; 360,000 tested, 1.6% active; AID 686970;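 also: NT is the 2HG producing partner of a matched IDH1 knockdown line; 0% = DMSO-treated cells and -100% = media-only wells without cells; nearly all actives have a fitted effect of over 55% in size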
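Viability of the 2HG-overproducing fibrosarcoma line after 48 hours of compound exposure at 37 degrees C was determined by luminescence with CellTiter-Glo, and concentration-effect curves were then fitted and categorized.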
KB-3-1 cytotox: kills parental KB-3-1 adenocarcinoma cells | KB-3-1 viability, CellTiter-Glo ATP luminescence, 72 h | Potency, µM (titrated, usually from 46.1 µM), hits mostly cytotoxic | 400,000 tested, 1.4% active; also: nearly all actives have a fitted effect of over 60% in size
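KB-3-1 parental drug-naive adenocarcinoma cells in DMEM/10% FBS, incubated 72 h at 37 C with pin-transferred compounds across a concentration series. Viability by CellTiter-Glo luminescence; concentration-response curves fitted after normalization.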
HT1080 IDH1KD tx: HT-1080 IDH1 knockdown cell toxicity (counter line); HT-1080 IDH1 knockdown viability, ATP luminescence, 48 h; Potency, µM (top dose mostly 46.1 µM), for inactives: at the highest dose activity, negative = toxicity, actives largely listed as cytotoxic; 360,000 tested, 2% active; AID 686971;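 also: 0% = DMSO wells and -100% = cell-free medium wells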
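HT-1080-IDH1KD cells (IDH1 knocked down), 750/well in RPMI with 5% FBS, treated with compound 48 h at 37 degrees C. Viability by CellTiter-Glo luminescence, normalised to DMSO and no-cell wells; concentration-response curves classed.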
TDP1 cell CPT: growth inhibition of DT40 Tdp1-/-;hTDP1 cells with camptothecin (screen for TDP1 inhibitors) | chicken DT40 Tdp1-/-;hTDP1 cells + 20 nM CPT, ATP luminescence, 48 h | Potency, µM (series often up to 46.2 µM), for inactives: at the top dose activity change, negative = growth inhibition, usual class: inhibitors | 420,000 tested, 12% active | AID 686979; also: nearly all actives have a fitted effect of over 55% in size
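Cell growth measured by CellTiter-Glo luminescence after a minimum 48 h, 37 C compound exposure with 20 nM CPT in Tdp1-knockout DT40 cells stably expressing hTDP1, seeded 400/well; qHTS titration format.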
KB-V1 MDR tox: kills drug-selected multidrug resistant KB-V1 cells | AID 1347076 | 400,000 tested, 3.4% active | KB-V1 MDR cells viability, CellTiter-Glo, 72 h | Potency, µM (top dose mostly 46.1 µM), most hits filed as cytotoxic; also: nearly all actives have a fitted effect of over 60% in size
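KB-V1, DMEM (no phenol red) + 10% FBS; cpd pin-transferred, titration series; 72 h, 37 degrees C; CellTiter-Glo, luminescence. Data normalized, curve-fit.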
DT40 TDP1 no CPT: qHTS for Inhibitors of human tyrosyl-DNA phosphodiesterase 1 (TDP1): qHTS in cells in absence of CPT; Potency, µM (series often up to 46.2 µM), for inactives: top-dose activity change, negative = growth inhibition, hits mostly inhibitors; DT40 Tdp1-/- hTDP1 cells, no CPT, ATP luminescence, 48 h; 420,000 tested, 15% active; also: nearly all actives have a fitted effect of over 55% in size
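Chicken DT40 Tdp1-/- cells complemented with human TDP1, screened without camptothecin (DMSO vehicle only), 400 cells/well. Compounds pin-transferred, cells incubated at 37 °C for at least 48 hr. Growth read as ATP-dependent luminescence (CellTiter-Glo, 30 min at RT).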
Active calls of the source: *; [ ] = remark or other dose. Calls follow the shape of the dose curve; as a rule, active = well fitted curve in the direction sought with a large enough effect; inconclusive = small, poorly fitted or top-dose-only effect, or another doubt; inactive = no such curve, though single readings can be large; an effect the other way counts as inactive or inconclusive. Unless noted, % is scaled to controls: 0 for no effect and ±100 for the full control effect; potency is read from the fitted curve at half-maximal effect.

O=C(NCc1ccc2c(c1)OCO2)C(=O)NCC1OCCCN1S(=O)(=O)c1cc(F)ccc1F (configuration not stated) was read as HT1080-NT tox 4.1%, KB-3-1 cytotox inactive, HT1080 IDH1KD tx -0.2%, TDP1 cell CPT 1.4%, KB-V1 MDR tox inactive and DT40 TDP1 no CPT 1.2%.
CC(C)Cc1nc2oc3c(=O)[nH]cnc3c2c2c1CCCC2 was read as HT1080-NT tox 7.2%, KB-3-1 cytotox inactive, HT1080 IDH1KD tx -8.7%, TDP1 cell CPT 2.4%, KB-V1 MDR tox 18.4µM* and DT40 TDP1 no CPT 2.3%.
Screening COc1cccc(-c2ccc(O)c(CNCc3cccc(OC)c3OC)c2)n1 returned TDP1 cell CPT -5.0%[9.04 µM] and DT40 TDP1 no CPT inconclusive.
COc1ccc(-n2c(C)c(C)c3c(NCCCO)ncnc32)cc1 was read as HT1080-NT tox -4.5%, KB-3-1 cytotox inactive, HT1080 IDH1KD tx -8.3%, TDP1 cell CPT 1.6%, KB-V1 MDR tox inactive and DT40 TDP1 no CPT inconclusive.
For CN(C(=O)COC(=O)c1ccc(S(=O)(=O)N2CCOCC2)cc1)C1CCCCC1 the results were HT1080-NT tox 7.6%, KB-3-1 cytotox inactive, HT1080 IDH1KD tx 13.2%, TDP1 cell CPT 0.3%, KB-V1 MDR tox inactive and DT40 TDP1 no CPT -2.6%.
`Cc1cc(O)c(C(=O)/C=C/c2ccccc2O)c(=O)o1` gave HT1080-NT tox 2.4%, KB-3-1 cytotox inactive, HT1080 IDH1KD tx 4.8%, TDP1 cell CPT 23.1µM*, KB-V1 MDR tox inactive and DT40 TDP1 no CPT 29.1µM*.
For COc1ccc(-c2cc(CC3(C(=O)O)CCN(C(=O)OC(C)(C)C)CC3)on2)c(OC)c1 the results were HT1080-NT tox 10.6%, KB-3-1 cytotox inactive, HT1080 IDH1KD tx -0.6%, TDP1 cell CPT 7.7%, KB-V1 MDR tox inconclusive and DT40 TDP1 no CPT 1.4%.
CCCc1c(C(=O)N/N=C(\C)c2ccc(CC(C)C)cc2)nnn1-c1nonc1N was read as HT1080-NT tox -3.0%, KB-3-1 cytotox inactive, HT1080 IDH1KD tx -18.5%, TDP1 cell CPT 11.6µM*, KB-V1 MDR tox inactive and DT40 TDP1 no CPT 6.51µM*.
`CCOc1cc(CNc2ncc(-c3ccc(OC)cc3)n2C)ccc1O` gave HT1080-NT tox 9.3%, KB-3-1 cytotox inactive, HT1080 IDH1KD tx -5.0%, TDP1 cell CPT inconclusive, KB-V1 MDR tox inconclusive and DT40 TDP1 no CPT 18.4µM*.
COc1cc(-c2cc(NC=O)c3ncc(-c4ccc(F)cc4)n3c2)cc(OC)c1OC was read as HT1080-NT tox inconclusive, KB-3-1 cytotox inactive, HT1080 IDH1KD tx inconclusive, TDP1 cell CPT inconclusive, KB-V1 MDR tox inconclusive and DT40 TDP1 no CPT inconclusive.
Screening O=C(NCCc1ccccc1)c1ccc2c(c1)N(Cc1ccc(F)cc1)C(=O)CS2 returned TDP1 cell CPT inconclusive and DT40 TDP1 no CPT 16.4µM*.
Cc1c(NC(=S)NC(NC(=O)C(C)C)C(Cl)(Cl)Cl)c(=O)n(-c2ccccc2)n1C (configuration not stated) was read as HT1080-NT tox -3.1%, KB-3-1 cytotox inactive, HT1080 IDH1KD tx 8.2%, TDP1 cell CPT 14.6µM*, KB-V1 MDR tox inactive and DT40 TDP1 no CPT 14.6µM*.
`CC(N)(COP(=O)(O)O)C(=O)O` (configuration not stated) gave TDP1 cell CPT -18.0% and DT40 TDP1 no CPT -7.6%.
`COc1ccc(O)c(/C=c2/sc3nc4cc(C)c(C)cc4n3c2=O)c1` gave HT1080-NT tox inconclusive, KB-3-1 cytotox inconclusive, HT1080 IDH1KD tx inconclusive, TDP1 cell CPT 16.4µM*, KB-V1 MDR tox 18.4µM* and DT40 TDP1 no CPT 16.4µM*.
COc1ccc(C[C@H]2c3cc(O)c(OC)cc3CC[N+]2(C)[O-])cc1O (some centres not stated) was read as HT1080-NT tox 7.7%, KB-3-1 cytotox inactive, HT1080 IDH1KD tx 12.9%, TDP1 cell CPT inconclusive, KB-V1 MDR tox inactive and DT40 TDP1 no CPT 20.6µM*.
`O=C1CC(NS(=O)(=O)c2cc(F)ccc2F)CN1c1ccc2c(c1)OCCO2` (configuration not stated) gave HT1080-NT tox 1.1%, KB-3-1 cytotox inactive, HT1080 IDH1KD tx 1.3%, TDP1 cell CPT -18.2%, KB-V1 MDR tox inactive and DT40 TDP1 no CPT -20.3%.
For COc1ccc(C(=O)/C=C/Nc2c(C)n(C)n(-c3ccccc3)c2=O)cc1OC the results were HT1080-NT tox inconclusive, KB-3-1 cytotox inconclusive, HT1080 IDH1KD tx inconclusive, TDP1 cell CPT 23.1µM*, KB-V1 MDR tox inconclusive and DT40 TDP1 no CPT 16.4µM*.
For CCc1nnc(NC(=O)CSCc2cc(=O)n3nc(C)sc3n2)s1 the results were HT1080-NT tox 3.5%, KB-3-1 cytotox inactive, HT1080 IDH1KD tx 2.8%, TDP1 cell CPT inconclusive, KB-V1 MDR tox inactive and DT40 TDP1 no CPT inconclusive.
`O=C(c1ccco1)N1CCN(C(=S)Nc2ccccc2C(F)(F)F)CC1` gave HT1080-NT tox inconclusive, KB-3-1 cytotox inactive, HT1080 IDH1KD tx -5.5%, TDP1 cell CPT -15.7%, KB-V1 MDR tox inconclusive and DT40 TDP1 no CPT -4.3%.
CCc1nnc(SCC(=O)Nc2ccc(N3CCN(S(C)(=O)=O)CC3)cc2)o1 was read as HT1080-NT tox 6.0%, KB-3-1 cytotox inactive, HT1080 IDH1KD tx -0.1%, TDP1 cell CPT inconclusive, KB-V1 MDR tox inactive and DT40 TDP1 no CPT -26.0%.
CCOC(=O)Cn1c(=O)oc2cc(S(=O)(=O)NCc3ccc(F)cc3)ccc21 was read as KB-3-1 cytotox inactive, TDP1 cell CPT -4.5%, KB-V1 MDR tox inconclusive and DT40 TDP1 no CPT -24.5%.
Screening Cc1ccc(-n2c(C)cc(/C=N/NC(=O)CC3(C)OCCO3)c2C)cc1 returned HT1080-NT tox -13.1%, KB-3-1 cytotox inactive, HT1080 IDH1KD tx -8.8%, TDP1 cell CPT inconclusive, KB-V1 MDR tox inactive and DT40 TDP1 no CPT inconclusive.
Screening Cc1ccc(CCC(=O)Nc2ccc(N(C)C)cc2)o1 returned HT1080-NT tox 0.3%, KB-3-1 cytotox inactive, HT1080 IDH1KD tx -1.3%, TDP1 cell CPT 16.4µM*, KB-V1 MDR tox inactive and DT40 TDP1 no CPT inconclusive.
For O=C(CCC(=O)N1CCOCC1)NCCc1ccccc1 the results were HT1080-NT tox -3.0%, KB-3-1 cytotox inactive, HT1080 IDH1KD tx -1.4%, TDP1 cell CPT -11.2%, KB-V1 MDR tox inactive and DT40 TDP1 no CPT -4.3%.
